Each structure is given as a SMILES string. Unmarked numbers belong to inactive results.

The assay relates to Caenorhabditis elegans L1 (N2). Briefly: survival and reproduction score of C. elegans L1 (0: 0-10 living worms, 1: 11-20, 2: 21-50, 3: >50, 4: overgrown) (score 0-4); higher = more worms, less nematicidal, active = 1 or less; extreme values may be limits of the assay. The following applies: 60 µM; 6 days; temperature: 20 °C. Summed up:
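About 20 synchronized C. elegans N2 L1s were added per 96-well well with E. coli HB101 in liquid NGM, and compound was pinned to 60 µM final (0.6% v/v DMSO). Sealed plates were shaken at 200 rpm for 6 days at 20 °C. Survival and reproduction were scored under a dissection microscope as an ordinal score of living worms per well. The scale ran 0 (0–10 worms) to 4 (overgrown, starved), and two biological replicates were averaged.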
Regarding `COc1ccc(-c2nnc(SCC(=O)c3ccccc3)o2)cc1`, the “survival and reproduction score” value is 4.
For `Cc1ccc(-c2nnc(SCC(=O)Nc3nccs3)o2)cc1`, the “survival and reproduction score” value is 4.
On to `O=C(Nc1ccccc1-c1nc(-c2cccnc2)no1)c1ccc(Cl)cc1`, for which the “survival and reproduction score” value was 4.
As to `Cc1ccc(-c2nnc(SCC(=O)NCc3ccccc3)o2)cc1`, the “survival and reproduction score” value was 4.
In the case of `O=C(CSc1nnc(-c2ccccc2Cl)o1)Nc1nccs1` it was 4; in that of `Cc1ccccc1-c1noc(-c2ccccc2C(=O)NCc2ccccc2)n1`, 4; in that of `COc1ccc(-c2nnc(SCC(=O)Nc3ccc(C)cc3Br)o2)cc1`, 4.
On to `O=C(CSc1nnc(-c2ccccc2Cl)o1)Nc1ccc(Br)cn1`, for which the “survival and reproduction score” value is 4.
As for `Brc1cccc(-c2nc(-c3cccnc3)no2)c1`, the figure is 4.
As for `Brc1ccc(-c2noc(-c3ccco3)n2)cc1`, the figure is 0 (active); as for `Brc1cccc(-c2noc(-c3ccc4c(c3)OCO4)n2)c1`, 4; as for `CCSc1nnc(-c2ccc(Cl)cc2Cl)o1`, 0 (active).
As for `Clc1ccc(-c2nc(-c3cccnc3)no2)c(Cl)c1`, the figure is 2.
For `Cc1ccccc1-c1nnc(SCc2ccccc2)o1`, the “survival and reproduction score” value is 3.
In the case of `CCCC(=O)Nc1ccccc1-c1nc(-c2cccnc2)no1` it was 4; in that of `CCOc1ccccc1-c1nc(-c2ccc(NC(=O)CCc3ccc(OC)cc3)cc2)no1`, 4.
`COc1cccc(NC(=O)CSc2nnc(-c3ccc(Br)cc3)o2)c1`: the “survival and reproduction score” value is 4.
In the case of `Cc1cc(Br)ccc1OCc1nc(-c2ccccn2)no1` it was 4; in that of `Fc1ccc(-c2noc(COc3ccccc3Cl)n2)cc1`, 4.

The record behind these values is the supplement of paper PMC11219838.
